Screens deposited in PubChem by National Center for Advancing Translational Sciences (NCATS).
Shiga inhibitor: Shiga toxin inhibition | AID 2315 | Vero cells, Shiga toxin protein synthesis inhibition reporter | 290,000 compounds, 9.2% hits | inhibition, % at 38.7 µM; in the data active means inhibition mostly above about 28%, no sharp cut-off; inactive means mostly below about 43%
Giardia FBPA inh: blocks Giardia fructose-bisphosphate aldolase activity; A8B2U2; purified Giardia FBPA; Potency, µM (titrated, usually from 59.6 µM), most hits filed as inhibitors; 290,000 compounds, 0.71% hits; AID 2451; further: nearly all actives have a fitted effect of over 55% in size
Target sequence (A8B2U2 whole entry, looked up): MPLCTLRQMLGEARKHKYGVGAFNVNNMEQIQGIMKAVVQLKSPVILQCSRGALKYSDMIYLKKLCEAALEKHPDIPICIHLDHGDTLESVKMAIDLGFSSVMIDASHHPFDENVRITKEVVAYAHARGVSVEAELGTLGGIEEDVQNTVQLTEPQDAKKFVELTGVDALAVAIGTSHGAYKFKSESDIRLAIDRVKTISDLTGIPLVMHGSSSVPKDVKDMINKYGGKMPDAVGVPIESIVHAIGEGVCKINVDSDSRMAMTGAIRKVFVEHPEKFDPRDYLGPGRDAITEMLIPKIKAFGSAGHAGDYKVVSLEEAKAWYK
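Giardia FBPA (40 nM reagent) was preincubated 10 min at RT with compound (up to 57.5 uM final), then substrate plus GAPDH/TPI/NAD/arsenate coupling system with diaphorase/resazurin was added; resorufin fluorescence (525/598 nm) was read after 20 min.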
LmPK inhibitor: blocks Leishmania mexicana pyruvate kinase activity. AID 1721. 290,000 compounds, 0.37% hits. purified LmPK, Kinase-Glo ATP luminescence, 1 h. Potency, µM (series often up to 57.5 µM), usual class: inhibitors
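In 50 mM imidazole pH 7.2 with 7 mM MgCl2, LmPK (0.1 nM) turned over PEP (0.5 mM) and ADP (0.1 mM) for 1 h at room temperature. Luciferase read-out of ATP.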
Sm TGR inh: blocks Schistosoma mansoni thioredoxin glutathione reductase. 360,000 compounds, 3% hits. purified TGR, DTNB reduction, TNB absorbance 405 nm. Potency, µM (highest dose often 114 µM), most hits filed as inhibitors. AID 485364. Q962Y6; further: nearly all actives have a fitted effect of over 60% in size
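TGR 20 nM + NADPH 100 uM (dispensed conc.), cpd preinc 15 min RT; start with NADPH (500 uM addition) then DTNB (15 mM addition). Kinetic TNB absorbance, 405 nm filter. Four-parameter Hill fit across titration.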
Tb PYK inh: inhibitors of Trypanosoma brucei pyruvate kinase; Q57TT1; TbPYK enzyme, Kinase-Glo Plus ATP luminescence, 45 min; Potency, µM (series often up to 76.8 µM), most hits filed as inhibitors; 410,000 compounds, 0.12% hits; AID 624173; further: nearly all actives have a fitted effect of over 50% in size
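Enzyme and substrate buffer are dispensed first and compound is pin-transferred. ADP at 130 uM final then starts the reaction, which runs 45 min at room temperature. Detection reagent is added for 10 min before luminescence is imaged.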
Cycloheximide cs: counter-screen for Shiga toxin inhibitors: cycloheximide protein synthesis inhibition. AID 2314. cell reporter, cycloheximide protein synthesis inhibition counterscreen. 300,000 compounds, 12% hits. max response, %; in the data active means max response mostly above about 13%, no sharp cut-off; inactive means mostly below about 14%; further: read at 38.3 µM for the half of the compounds with a filed dose
A number is an active result; n = inactive; u = inconclusive; x = no result given; + = active, no number; [ ] = dose if it differs, or a comment. Shown is part of a subset that was picked to be rich in hits. Unless noted, the call rests on the fitted dose curve; in most records, active means well fitted curve in the direction sought with a large enough effect; inconclusive means small, poorly fitted or top-dose-only effect, or another doubt; inactive means no such curve, though single readings can be large; an effect the other way counts as inactive or inconclusive.

SMILES	Shiga inhibitor	Giardia FBPA inh	LmPK inhibitor	Sm TGR inh	Tb PYK inh	Cycloheximide cs
O=C(C1CC(c2ccccc2O)=NO1)N1CCc2ccccc2C1 (centres undefined)	n	n	n	n	n	n
COc1ccc(/C=N/Nc2ccc(C(=O)O)cc2)cc1Br	n	n	n	n	n	n
Cc1ccccc1CNC(=O)c1ccc2[nH]c(C)c(C)c2c1	x	x	x	n	n[15.4 µM]	x
COc1ccc2cc(-c3[nH]ncc3CN3CCCC3c3nonc3C)ccc2c1 (centres undefined)	51	n	n	n	n	35
COC(C(=O)N1CCC(CCC(=O)Nc2ccccc2)CC1)c1ccccc1 (centres undefined)	48	x	n	n	n	37
O=C1CC2C(CC(OC(=O)c3ccc(-c4ccccc4)cc3)C2CO)O1 (centres undefined)	49	n	n	n	n	30
CCOc1ccc(CCNC(=O)CN2N=C(c3ccccc3)CCC2=O)cc1OCC	x	x	x	n	n	x
Cc1c2cnn(-c3ccccc3)c(=O)c2c(C)n1CCCC(=O)Nc1cccc(F)c1	x	x	x	u	n	x
COc1ccc(NC(=O)CC(C)c2ccccc2)c([N+](=O)[O-])c1 (centres undefined)	n	n	n	n	n	19.0
O=C1NC[C@H](CCCCN2C[C@H](Cc3ccccc3)N(CCc3ccccc3)C(=O)C2=O)N(CCC2CCCCC2)C1=O	x	x	x	x	n	x
Cc1nc(/N=C(\N)NC(=O)c2ccccc2)nc2ccccc12	52	n	n	n	n	50
O=C(O)c1ccc(NC2=C(Cl)C(=O)c3ccccc3C2=O)cc1	n	u	n	u	n	n
COC(=O)c1cc(-c2ccc(OC)c(OC)c2)on1	n	n	n	n	n	n
CC(=O)Nc1c([N+](=O)[O-])cc2[nH]c(=O)[nH]c2c1[N+](=O)[O-]	n	n	n	50µM	n	n
Clc1ncccc1-c1nc2ccccc2s1	106	n	n	n	n	34
CCCNC(=O)C1(C)CCCN(C(=O)CN2C(=O)c3ccccc3C2=O)C1 (centres undefined)	x	x	x	x	n	x
CCCCCCCCCC(=O)N/N=C/c1ccc(C)s1	n	n	n	n	n	n
CO[C@@H]1COC(=O)[C@H](C)NC(=O)C/C=C\[C@@H](C)[C@@H](NS(=O)(=O)c2ccc(C)cc2)COC(=O)C/C=C\[C@@H]1C	x	n[12.9 µM]	x	x	x	x
COc1ccc(/C=N/NC(=O)CNC(=O)/C=C/c2ccco2)cc1OC	n	n	n	25.1µM	n	n
Cc1ccccc1OCC(=O)N(Cc1ccc(C(C)C)cc1)C1CCS(=O)(=O)C1 (centres undefined)	x	x	x	n	n	x
Cc1ccccc1NC(=O)C1C2/C=C\CCCCC21 (centres undefined)	n	n	n	n	n	n
CC(=O)N/N=C\c1cccc(OC/C=C/c2ccccc2)c1	159	x	n	n	n	59
Cc1ccc(NC(=O)CN2CCOCC2)cc1	n	n	n	n	n	n
COc1ccc(C(=O)/C=C2\Sc3ccccc3N2C)cc1	n	u	n	x	n	35
O=C(Nc1ccc(Br)cc1F)C1CCN(c2nc3ccccc3[nH]2)CC1	x	x	x	n	n[15.4 µM]	x
SMILES	Shiga inhibitor	Giardia FBPA inh	LmPK inhibitor	Sm TGR inh	Tb PYK inh	Cycloheximide cs
Cc1c(/C=C/C(=O)c2ccccc2O)cnn1C	+	n	n	n	n	71.2
CCc1ccc(-c2csc(NC(=O)C3CCCO3)c2C(=O)OC(C)C)cc1 (centres undefined)	n	n	n	n	n	n
O=C(COc1ccc(F)cc1)N1CCc2ccccc2C1	n	n	n	n	n	32
CC1=C/C(=C(/c2cc(C)c(O)c(Br)c2)c2ccccc2S(=O)(=O)O)C=C(Br)C1=O	n	n	20µM	45µM	u	n
Cc1ccc(C2CC2c2n[nH]c(=S)n2-c2ccc(C)cc2)cc1 (centres undefined)	n	n	11µM	n	u	n
Cc1ccc2cc(CCNC(=O)c3ccco3)c(=O)[nH]c2c1C	+	n	n	u	n	61
O=C(O)CCc1ccc(-c2ccc(Cl)cc2)n1-c1cccc(C(F)(F)F)c1	x	x	x	25µM	n	x
Cc1ccc(-c2nc3ccc(Br)cn3c2Cc2ccccc2)cc1	x	x	x	x	n	x
CC(C)C[C@@H](CC(=O)N[C@@H](CCCN)CC(=O)N[C@@H]1CCNC[C@H]1C(=O)N[C@H](CC(=O)N[C@@H](CCC(=O)O)CC(=O)O)CC(C)C)NC(=O)[C@@H]1CCCC[C@H]1N	x	n	x	x	x	x
COc1ccc2c(=O)c(CC(=O)O)coc2c1	x	n	x	x	x	x
O=C1C(Nc2ccccc2)=C(N2CCCCC2)C(=O)c2ccccc21	72.5	u	n	8.91µM	n	31.1
Nc1c(-c2ccc(Cl)cc2)cnc2c(-c3ccc(F)cc3)cnn12	88	n	n	n	n	34
O=C(CN1C(=O)c2cccc3cccc1c23)Nc1cccc(F)c1	x	x	x	n	n	x
CC(C)C[C@H](NC(=O)CNC(=O)[C@H](CCC(N)=O)NC(=O)[C@H](CC(C)C)NC(=O)[C@H](CC(C)C)NC(=O)[C@H](CCCNC(=N)N)NC(=O)[C@H](CCC(N)=O)NC(=O)[C@H](CC(C)C)NC(=O)[C@H](CCCNC(=N)N)NC(=O)[C@H](C)NC(=O)CNC(=O)[C@H](CCC(=O)O)NC(=O)[C@H](CCCNC(=N)N)NC(=O)[C@H](CC(C)C)NC(=O)[C@H](CCCNC(=N)N)NC(=O)[C@H](CO)NC(=O)[C@H](CC(C)C)NC(=O)[C@H](CCC(=O)O)NC(=O)[C@H](CO)NC(=O)[C@@H](NC(=O)[C@H](Cc1ccccc1)NC(=O)[C@@H](NC(=O)CNC(=O)[C@H](CC(=O)O)NC(=O)[C@H](CO)NC(=O)[C@@H](N)Cc1cnc[nH]1)[C@@H](C)O)[C@@H](C)O)C(=O)N[C@H](C(N)=O)C(C)C	n	n	x	x	x	n
COC(=O)c1ccc2nc(-c3ccc(C#N)cc3)c(Cc3cccc(F)c3)n2c1	x	x	x	x	n	x
CCOc1ccc(S(=O)(=O)N2Cc3ccccc3CC2C(=O)Nc2ccc(NC(C)=O)cc2)cc1 (centres undefined)	x	x	x	n	n	x
O=C(N/C(C(=O)N1CCOCC1)=C(\Sc1ncccn1)c1ccccc1)c1ccccc1	n	n	n	40µM	n	n
O=C(O)Cn1nnc(-c2cccs2)n1	n	n	n	n	n	n
COC(=O)c1ccc(NC(=O)c2cc[n+]([O-])cc2)cc1	x	n	n	n	n	n
COc1ncc2nc(-c3ccccc3)c(=O)n(C)c2n1	x	n	x	x	x	x
CCCCNC(=O)CCn1c(=O)c2ccccc2n(Cc2ccc(Cl)cc2)c1=O	n	n	n	n	n	n
CC(C)NC1=C(Cl)C(=O)c2ccccc2C1=O	n	u	n	28.2µM	n	20.5
O=C(O)CCSc1ccccn1	n	n	n	n	n	n
Cc1nc(N2CCCCC2)c2sc(=S)n(C)c2n1	n	n	n	n	n	n
COc1ccccc1-c1nc2ccccc2nc1-c1ccccc1OC	n	n	n	n	n	n
SMILES	Shiga inhibitor	Giardia FBPA inh	LmPK inhibitor	Sm TGR inh	Tb PYK inh	Cycloheximide cs
O=C(NCC(c1cccs1)S(=O)(=O)c1cccs1)c1ccc(C(F)(F)F)cc1 (centres undefined)	x	x	x	u	n	x
Oc1ccccc1C1C=C(c2ccc3c(c2)OCO3)NC(c2c(F)cccc2Cl)N1 (centres undefined)	97	x	x	x	x	46
Fc1ccc(-n2c(-c3ccc4ccccc4n3)n[nH]c2=S)cc1	n	n	n	n	u	n
O=C(Cn1ccc([N+](=O)[O-])n1)Nc1nc2ccccc2s1	86	n	n	n	n	n
CC1(C)C[C@H]2C=C(C=O)[C@]3(C=O)C[C@]3(C)[C@H]2C1	n	n	n	50µM	n	n
Cc1cc(C)cc(NC(=O)c2cc(Cl)sc2Cl)c1	n	n	n	n	n	30
O=Cc1cn(-c2ccccc2)nc1-c1ccccc1	45.3	n	n	n	n	43.6
CN(C)/C=C/c1onc(-c2ccccc2Cl)c1C#N	69.3	n	n	n	n	42.0
O=C(CSc1ncn[nH]1)Nc1ccc(Br)cc1F	n	n	n	n	n	25
COc1ccc(S(=O)(=O)c2c(SC)nn(CC(=O)Nc3cccc(C)c3C)c2N)cc1	x	x	x	n	n	x
CCN(CC)S(=O)(=O)c1cc(C(=O)Nc2cc(C)[nH]n2)ccc1Cl	117.5	n	n	n	n	66.5
Cc1cc(C)c(C(=O)CSc2nnc(C)c(=O)[nH]2)cc1C	95.4	n	n	n	n	48.0
